Screening results deposited in PubChem by Johns Hopkins Ion Channel Center.
A selection: hits, their analogues and other compounds. The true share with any hit is near 1.6%.
KCNQ2 pot = enhances the rat KCNQ2 potassium channel; CHO-K1 KCNQ2, FluxOR thallium flux fluorescence; hits give high values; O88943; B-score at 10 µM; AID 2239; 310,000 compounds, 0.54% hits;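 active means fluorescence ratio B-score at least 3 SD of library B-scores, with initial fluorescence B-score within 3 of them, cut at about 5.3 in these data; same plate scores as AID 2156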;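 further: B-score of peak minus minimum over baseline fluorescence ratio after K+ and Tl+ stimulus; positive B-score means potentiation of KCNQ2 with more thallium influx and brighter signal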
KCNQ2 inh = inhibitors of rat KCNQ2 potassium channel | O88943 | CHO-K1 KCNQ2, FluxOR thallium flux, 20 min; hits give low values | B-score at 10 µM | 310,000 compounds, 1.1% hits | AID 2156;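 active means fluorescence ratio B-score at most minus 3 library SDs, with starting brightness B-score within 2 library SDs, cut at about -5.5 in these data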
Kir21 confirm = confirmation of mouse Kir2.1 potassium channel inhibitors; shares compounds with KCNQ2 pot; Kir2.1-expressing cells, FluxOR thallium flux fluorescence; hits give low values; 2,300 compounds, 41% hits; Tl flux remaining, % of negative control (hits give low values), % at 10 µM;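 active means Primary-screen hit whose thallium flux fell at least 3 control SD below untreated wells in both duplicates, with normal baseline fluorescence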
HEK293 ctr = parental HEK293 activity in Kir2.1 inhibitor counter-screen | shares compounds with KCNQ2 pot | FluxOR signal as % of negative control (100 = no effect), % at 10 µM | 2,300 compounds, 19% hits | parental HEK293 cells, FluxOR thallium flux fluorescence; 0% = unstimulated blank wells;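 active means dye signal at least 3 control SD above or below untreated wells in both duplicates, raw fluorescence within 3, either direction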;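 further: percent is based on the flux ratio of peak minus minimum fluorescence over baseline F0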
CHO-K1 ctr = alters thallium flux in parental CHO-K1 cells, KCNQ2 counter-screen; shares compounds with KCNQ2 pot; FluxOR thallium flux fluorescence; zero = vehicle mean+3SD, 100% = vehicle-minus-blank window; activity increase over 3SD of controls, % at 10 µM; 1,200 compounds, 43% hits; AID 2282;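 active means signal rise of at least 3 SD above the untreated control mean, in both duplicate wells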;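 further: counter screen of KCNQ2 potentiator hits so any rise reflects channel-independent effects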
KCNQ1 sel pot = selectivity of KCNQ2 potentiators: effect on human KCNQ1. AID 2283. 1,200 compounds, 28% hits. activation over 3SD threshold, % at 10 µM. CHO KCNQ1 stable, FluxOR thallium flux fluorescence; beyond 3SD, as % of vehicle-control signal. shares compounds with KCNQ2 pot;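 active means fluorescence ratio rise of at least 3 SD of vehicle wells above their mean, in both replicate wells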
KCNQ2 pot confirm = rat KCNQ2 channel potentiator confirmation; shares compounds with KCNQ2 pot; CHO-KCNQ2 cells, FluxOR thallium flux fluorescence; potentiation, less the hit threshold, % at 10 µM; 1,200 compounds, 68% hits; AID 2287;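 active means fluorescence ratio rising 3 SD or more over the vehicle control mean in both replicates, plus primary screen hit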;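 further: peak minus minimum thallium fluorescence divided by baseline after K/Tl stimulus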
Kir21 spec = mouse Kir2.1 off-target activity of KCNQ2 potentiators | shares compounds with KCNQ2 pot | AID 2345 | HEK293 Kir2.1, FluxOR thallium flux fluorescence | 1,200 compounds, 2% hits | activity over 3SD threshold, % at 10 µM;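 active means fluorescence ratio rise of at least 3 SD above the vehicle-control mean, seen in both replicates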
KCNQ2 W236L MoA = KCNQ2 potentiators acting on retigabine-insensitive rat KCNQ2 W236L mutant; shares compounds with KCNQ2 pot; CHO KCNQ2-W236L, automated patch clamp current; current increase over 3SD of negative controls (%), hits give high values, % at 25 µM; 940 compounds, 10% hits; AID 2558;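 active means current increase at least 3 SD of the untreated controls above them in both duplicate recordings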
Target sequence (O88943 whole entry W236L, looked up): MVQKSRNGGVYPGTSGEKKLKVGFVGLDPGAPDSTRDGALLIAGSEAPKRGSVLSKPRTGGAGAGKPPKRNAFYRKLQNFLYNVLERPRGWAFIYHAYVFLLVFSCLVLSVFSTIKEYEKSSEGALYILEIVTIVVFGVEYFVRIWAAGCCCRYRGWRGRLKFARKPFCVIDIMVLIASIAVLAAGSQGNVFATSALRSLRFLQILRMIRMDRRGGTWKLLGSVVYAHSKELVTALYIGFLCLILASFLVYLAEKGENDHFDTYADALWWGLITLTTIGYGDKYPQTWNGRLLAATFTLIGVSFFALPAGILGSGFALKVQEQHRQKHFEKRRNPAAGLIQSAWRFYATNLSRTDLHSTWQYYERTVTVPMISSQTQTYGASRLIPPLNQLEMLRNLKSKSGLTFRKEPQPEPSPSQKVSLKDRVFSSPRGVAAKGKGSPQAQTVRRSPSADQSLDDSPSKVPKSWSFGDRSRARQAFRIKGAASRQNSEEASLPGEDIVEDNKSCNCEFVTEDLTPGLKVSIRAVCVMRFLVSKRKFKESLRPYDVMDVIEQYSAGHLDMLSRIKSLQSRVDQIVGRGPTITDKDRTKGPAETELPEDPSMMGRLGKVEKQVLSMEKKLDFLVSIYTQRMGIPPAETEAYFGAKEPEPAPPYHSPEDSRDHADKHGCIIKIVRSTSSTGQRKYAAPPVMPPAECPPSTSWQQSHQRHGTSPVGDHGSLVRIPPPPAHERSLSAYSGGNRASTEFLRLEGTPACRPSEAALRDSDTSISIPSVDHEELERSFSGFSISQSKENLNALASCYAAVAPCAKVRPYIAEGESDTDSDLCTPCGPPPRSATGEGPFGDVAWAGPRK
Large screens that a line does not name were inactive (follow-up assays come after a bar, where shown).

O=C1CC(C2CCCO2)C(=O)N1c1ccc(Cl)c(Cl)c1 (centres undefined)	none
CSCCC(NC(=O)c1ccc(Cl)cc1Cl)C(=O)OCC(N)=O (centres undefined)	none (no result: KCNQ2 pot)
COc1ccc(C(=O)CCN2CCN(c3ccc(OC)cc3)CC2)cc1	none (no result: KCNQ2 pot)
Cc1ccccc1CCN(C(=O)c1csnn1)C(C(=O)NC1CCCC1)c1ccncc1 (centres undefined)	none
O=C(CCC1CCCCC1)NNC(=O)NC12CC3CC(CC(C3)C1)C2	KCNQ2 pot 9.3 | Kir21 confirm inactive | HEK293 ctr inactive | CHO-K1 ctr inactive | KCNQ1 sel pot inactive | KCNQ2 pot confirm 12 | Kir21 spec inactive | KCNQ2 W236L MoA inactive
O=C(CCN1CCc2ccccc21)c1ccc2c(c1)OCCO2	none
COc1cc(/C=C/c2ccc3cccc(OC)c3n2)c(O)c([N+](=O)[O-])c1	none
CCOc1ccc(S(=O)(=O)N2CCN(C(=O)CCOc3ccccc3C)CC2)cc1	none (no result: KCNQ2 pot)
CCOC(=O)CSc1c(-c2ccc(Cl)cc2)[nH]c2ccccc12	none (no result: KCNQ2 pot)
CC(NC(=O)c1ccc(Br)cc1)c1ccc2c(c1)CCCC2 (centres undefined)	KCNQ2 pot 7.6 | Kir21 confirm inactive | HEK293 ctr inactive | CHO-K1 ctr 43 | KCNQ1 sel pot inactive | KCNQ2 pot confirm 40 | Kir21 spec inactive | KCNQ2 W236L MoA inactive
CSc1ccc(S(=O)(=O)NC(C)c2ccccc2)cc1 (centres undefined)	none | Kir21 confirm 42.5% | HEK293 ctr inactive
O=c1c(Cl)c(Cl)cnn1Cc1nnc(-c2ccccc2Br)o1	KCNQ2 pot 5.48 | Kir21 confirm inactive | HEK293 ctr inactive | CHO-K1 ctr 40.8 | KCNQ1 sel pot inactive | KCNQ2 pot confirm 12.5 | Kir21 spec inactive | KCNQ2 W236L MoA inactive
Cc1nc(NC(=O)CSc2nnc(Cn3nnc4ccccc43)n2C)sc1C	none
O=P(c1ccccc1)(c1ccccc1)C(O)c1ccc(Br)cc1 (centres undefined)	none (no result: KCNQ2 pot)
O=C(c1ccc2c(c1)OCO2)C1CCCN(Cc2ccc(OC(F)F)cc2)C1 (centres undefined)	none (no result: KCNQ2 pot) | Kir21 confirm inactive | HEK293 ctr 122%
Cc1ccc2c(c1)N(CCCC(=O)NCCCN1CCCCC1)C(=O)CO2	none
C=C(C)c1ccc(C(C)(C)NC(=O)NCc2ccco2)cc1	none
CCn1c(CCNC(=O)c2ccc(OC)cc2)nnc1SCc1ccc(Cl)c(Cl)c1	none (no result: KCNQ2 pot) | Kir21 confirm 67.0% | HEK293 ctr inactive
COc1cc(C)c(C(=O)Oc2cc(C)c(C(=O)O)c(O)c2)c(O)c1	KCNQ2 pot 7.01 | Kir21 confirm inactive | HEK293 ctr inactive | CHO-K1 ctr 45.2 | KCNQ1 sel pot inactive | KCNQ2 pot confirm 13.9 | Kir21 spec inactive | KCNQ2 W236L MoA 21.3%
CSCCC(NC(=O)COc1ccccc1)C(=O)NC1CCC(C)CC1 (centres undefined)	none (no result: KCNQ2 pot)
Cc1cc(/C=C(\C#N)C(=O)NCc2ccco2)c(C)n1-c1cccnc1	none
CCOc1cc(C=O)cc(Br)c1OCC(N)=O	none
CC(=O)N(C)c1ccc(NC(=S)NCC(C)C)cc1	none
CCc1ccc(CNC(=O)c2ccc3nc(C4CCCCC4)oc3c2)nc1	KCNQ2 pot 17 | CHO-K1 ctr inactive | KCNQ1 sel pot 17 | KCNQ2 pot confirm 9.2 | Kir21 spec inactive | KCNQ2 W236L MoA inactive
O=C(NNC(=O)C1CC(c2cccs2)=NO1)Nc1ccc(Cl)cc1 (centres undefined)	none (no result: KCNQ2 pot)
CC(Cc1ccc(O)c(O)c1)C(C)Cc1ccc(O)c(O)c1 (centres undefined)	none (no result: KCNQ2 pot) | Kir21 confirm 17.5% | HEK293 ctr 55.5%
COc1ccc(OC)c(C(=O)CSc2nnc(-c3cccs3)n2C)c1	none
COc1ccc(-c2csc3ncnc(N4CCN(c5cccc(OC)c5)CC4)c23)cc1	none (no result: KCNQ2 pot)
COc1cc2c(cc1OC)CN(CC(=O)Nc1cccc(C)c1)CC2	none (no result: KCNQ2 pot)
